Over roughly 4,500 sequences, “median log2 fold change of GCK-ALFA target abundance (FLAG IP / Myc IP barcode read proportion)” has its median near 0.078; the lowest 2% begin near -0.6. Many of the other results were omitted from the sample, so the lowest values are more common in it than they were.
B1: GBRAP_52_5995 (protein)
chain: SAARIEAVAREIVALVLAGDREGARALIRKAFRELSDEEIVEMVRLATRLLMEDPRATDEDIRTFIDLVLDTAEEEGLDEETIADIIGAIATAIKEAELK
B2: GBRAP_125_3094 (protein)
chain: EEEALLAALRRLALALGFSEEEAEELAELAARSSLRQTLYALFAAEGYEELADLVEKLTEEQAREALLRLAAWLDAHPDASREEVVARAREIAEELLAAA
B3: GBRAP_160_4419 (protein)
chain: DELIEEVDELLDETEELVVELVEEGKREEAIAALRVGAGEILLLLDEDESVSEETEEKVDKILDETIKKFEENKDASPEEVRELLDKAREEILAVLKEGS
B4: GBRAP_137_3646 (protein)
chain: PNVTITKETIDDLVEINIEFDDPEKAEEAAELIRDVAHEHGALAVSIEINEDGTLEATIWVPKDKAQALIDALVTRLRTELGANVTVIDKDTGETTVVKA
B5: GBRAP_137_3669 (protein)
chain: MIEAEIELENGLAFARITVEGSKEELERAAEIAEDIAGEIPNLAVSVELSEDGTLVIDVFGTKEDVLKFLKELAKRLNKTVKVKTKNLETGEEKEEVIEP
B6: GBRAP_125_3103 (protein)
chain: EEEELLEALKALALALGFSEEDAEEAAELARRFSLKNTLIAILLAEGEEELAELVEKLTEEQAKEVLKKLAEWLKENPNASKEEVIKKLKELVEEALKKA
B7: GBRAP_125_3101 (protein)
chain: MEEELLEALKRFALALGFSEEDAEEAAELAKKFSLKQTLIALLLAEGEEELAELVEKLTEEEAKEVLLKLDEYLKKNPNASKEEVLKKFKELVEEALKAS
B8: GBRAP_125_3102 (protein)
chain: EEEELLEALRRLALALGFSEEEAEEAARLAREFSLRQTLIALLLAEGEEELAELVEKLTEEQAKEVLRRLAEYLEAHPDATREEVVAKLRELVEEALAAA
B9: GBRAP_125_3104 (protein)
chain: SEEELLEDLKALALALGFSEEDAEEAARLAAEFSLKNTLIAILLAEGEEELAELVEKLTEEQAKEVLKKLAEYLKKHPNATKEEVIEKFKELVEEALAKS
B10: GBRAP_184_5289 (protein)
chain: MVEEVVIEAENAEEAIKKIKEAAEKAKKEGKKLRLYLFLKNVDVEGFKKIAELLKELKEEGIIEDAIVEILDERTEEETDKFVEIADKAGIRLVIALSDE
B11: GBRAP_128_3375 (protein)
chain: VNEEFLKEIEELVEKMLESSVEEVRELTKKIVELLSKASLEEQEAAVEIILEKLPEFSVEKLEAIADVLREERKKASPELQELLADVEVEALNEAEEKEE
B12: GBRAP_184_5038 (protein)
chain: AIKEVTIEAKDLEELKAKLAELEEEMKNFKGDLIVHVKSPKFTKEMVEELMSTLKNMLDKGYISSATVGLDGEMTEEVVDLAVKLADEAGIKVVLALDEE
B13: GBRAP_11_2726 (protein)
chain: RKETILKFAKEAEALAKEIEKLIKEGPTKEGLEKLAKKAKALYEAAKKAGLPEDIVETLKIAAELLKEAIADPKNAEKYLREAAAAFRVAAGLLLLEAEE
B14: GBRAP_14_3852 (protein)
chain: IEELIKAVEETAKETKEMAKEVLPEHAEEVNKKIEELAKKIIKKIKEENLNKEEVAELMDEFAEELAKFIKEKGFANETEIAAIRATILNEAALKLDEIE
B15: GBRAP_150_3939 (protein)
chain: DLEELLLLAQGIETDLELALEPGFDKLKLAERALELAKDIAKESDEELKKLAEELIKLLEEAIKAIKAGAEEKEIQKLLEEALRKARELIEEIEKKIEEE
B16: GBRAP_9_7172 (protein)
chain: LKAAAAAAIAELREARDFILEIAPEAAAGAVDAAFDALIAALEAARADPTVTPEQFEATLAAGFAAIRAAAAAHLSPEVAAAVETEMLTVRDIADEKLDE
B17: GBRAP_95_7026 (protein)
chain: EDDQLLVDSLTEVLETYVDLGDEERAREAARRLVRALRENGILPLPKSISVEAAKLILEVALEELDLEELEALAKQLIEATKDEEVRKYAEAKIAEKRAR
B18: GBRAP_52_6035 (protein)
chain: MEERMRELARRIVELLLAGREEEARRLIREAVETLSEEELKLLGEELARLAREAAPEDLDAIMEAAFLLADALEEGGYDEVLADDLLARVAAAAVANLQA
B19: GBRAP_52_6034 (protein)
chain: MRERMRRLAEEAVALALAGDEEGAKALIKEAVETLSEEELKLLGEELARLAREAAPEDLDAIMEVAFWLADALIEAGYDEVFADDLEARVARAAVENLQA
B20: GBRAP_52_6042 (protein)
chain: MEERMRELAEEILALYLEGREEEARKLIREAVETLSEEELKLLGEALAELAREAPPEHLDAYMQAAFDLADALEEAGYDEVLADDLEARVAAAAVENLKR
B21: GBRAP_160_4751 (protein)
chain: SEALKKLKEEVKKIFEEGIEMLKEVPAEEAPTVLRGVMGEVLMEVFSSEAASDELEEEVGEVVDKAEAEAAANANAPVEYHIELLEKAKKEILEIIEKEI
B22: GBRAP_52_6275 (protein)
chain: MEEEAERLAEEFIRVALEGSEEEIREFARRLVEEKSEELIARVLEIVVEKAEELNAEEIEKLLEAVLILEGELEEAGRDPLPAQDAAARLAKLHEEKLKE
B23: GBRAP_78_6606 (protein)
chain: EVEELLEEAIELLSKAAKLLKELPPEVRDELMDLLVEAMSLLLESIEEGPNLKLLEEALKHVEEAIELLKKEKTPEAEKIIKLLEEAKEKIEKAIKLLKK
B24: GBRAP_184_5238 (protein)
chain: KVLEVTVEAADAEELRAKLEAVFAEAEAAGARVRLDVLVEELTPEKVDVLTEEIARMAAAGLLDLVEVTSSTPIAEEHIDRLVAAADAAGVRLVIAEPDE
B25: GBRAP_57_6464 (protein)
chain: MSPLEKALEHFEKAIKLIEEGASLEEILEEVEKGLEELDHTLLLDILLLLDPSARSDLSREELRERLLELVRRYLEEKGREEALKALKLMAGQVEMALTE
B26: GBRAP_125_3136 (protein)
chain: KRAALLALAEALARAMGFSEEEIAEIRRLAEAHDPAQTIVAIFLAAGAEEAAELAAEVLDKLSEEEIAALRALAEAARDLPLEEAVARLLAALKEAKAKL
B27: GBRAP_52_6252 (protein)
chain: MRARLRADAREILELVKEGREEEARRLAREIAETYNEEELRLFIDEFAALAAEAPKEDIDDVWRAAEILAEALEEAGWEEVLVDDALARTAAALVKVEAK
B28: GBRAP_184_5187 (protein)
chain: MVVEEELEIEDVAEARAKIAAIGERIAGKKAKLRVIVKAKKITVEIARTIMEGLGAIKAAGNATDITVELVGEMSEEVIDTAVELAKKAGIRVVIAMSEE
B29: GBRAP_11_2656 (protein)
chain: KKEAYKKAAELAEEAAKALQKLIEEGVDDEELIEKLRKLIEELKKLAEEELDEADKKEVEVVVELFEEFLADEENRLQLAEELLAGLRVLAGNFQLKADE

What follows are binders tested against GABARAP, O95166 (assay: median log2 fold change of GCK-ALFA target abundance (FLAG IP / Myc IP barcode read proportion) (log2 ratio); each designed protein is fused to an ALFA-tag nanobody in HEK293 cells to bring the named protein to FLAG-tagged glucokinase (GCK); Myc marks an untargeted standard; higher = target protein stabilised (more abundant)). Details: target protein: 3xFLAG-MCP-GCK-ALFA reporter; HEK293 landing pad (RPLP).
Sequence of GABARAP, O95166 (O95166 whole entry, the tested form may be a part): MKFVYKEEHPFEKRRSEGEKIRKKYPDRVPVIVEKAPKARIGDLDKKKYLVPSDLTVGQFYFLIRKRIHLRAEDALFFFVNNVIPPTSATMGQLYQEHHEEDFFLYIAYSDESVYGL
Outline: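 Sequencing of reverse-transcribed, amplified circular RNA barcodes from anti-FLAG and anti-Myc immunoprecipitates provided the readout for an ALFA-nanobody-fused binder library recombined into HEK293 landing-pad cells. Those cells were induced with 2 μg mL^−1 doxycycline, transfected with a plasmid expressing a FLAG-tagged target and a Myc-tagged standard, and lysed after 48 h. Target abundance is the per-binder median log2 ratio of FLAG to Myc barcode read proportions. Only barcodes at a proportion of ≥10^−7 in both replicates and binders with ≥3 barcodes per replicate were kept, with a 10^−6 pseudocount added before the two replicates were pooled.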
With B1 the “median log2 fold change” value was -0.964. For B2, the “median log2 fold change” value was 0.075. B3 was tested, and the “median log2 fold change” value was -0.0618. For B4, the “median log2 fold change” value was -0.0128. With B5 the “median log2 fold change” value was 0.0022. B6 was tested, and the “median log2 fold change” value was -1.16. For B7, the “median log2 fold change” value was -0.382. For B8, the “median log2 fold change” value was -0.364. With B9 the “median log2 fold change” value was -0.801. For B10, the “median log2 fold change” value was -0.121. For B11, the “median log2 fold change” value was 0.132. With B12 the “median log2 fold change” value was 0.0979. With B13 the “median log2 fold change” value was 0.0545. For B14, the “median log2 fold change” value was 0.15. For B15, the “median log2 fold change” value was 0.139. B16 was tested, and the “median log2 fold change” value was -0.00921. In the case of B17, the “median log2 fold change” value is reported as 0.182. In the case of B18, the “median log2 fold change” value is reported as -0.612. For B19, the “median log2 fold change” value was -0.573. With B20 the “median log2 fold change” value was -0.435. With B21 the “median log2 fold change” value was -0.117. B22 was tested, and the “median log2 fold change” value was 0.0823. In the case of B23, the “median log2 fold change” value is reported as -0.743. In the case of B24, the “median log2 fold change” value is reported as 0.168. With B25 the “median log2 fold change” value was 0.249. In the case of B26, the “median log2 fold change” value is reported as -0.351. B27 was tested, and the “median log2 fold change” value was -0.272. In the case of B28, the “median log2 fold change” value is reported as 0.57. With B29 the “median log2 fold change” value was 0.336.

Source: the supplement of paper PMC12632987
